Source: PubChem
This is a sample that favours compounds with a hit; in the whole collection about 3% have one here.
LDHA inh: inhibitors of human lactate dehydrogenase A | purified LDHA, NADH/diaphorase-resazurin fluorescence; active compounds read low | P00338 | 480,000 compounds, 0.15% hits | activity change, % (values are at about 110 or 230 µM); in the data active means activity change below about -30%; inconclusive means mostly about -25% to -30%;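 further: plate controls were DMSO wells for no effect and wells without enzyme for full effect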
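Resorufin fluorescence (ex540/em590), read at 0 and 20 min after diaphorase/resazurin addition, reports the NADH left after a 5 min room-temperature reaction of 2 nM human LDH5 with 0.06 mM NADH and 0.2 mM pyruvate.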
ALOX12 inh: ALOX12 (human) lipoxygenase inhibition; P18054; purified 12hLO, xylenol orange hydroperoxide absorbance; Potency, µM (series often up to 108 µM), for the others: at the highest dose activity change, negative = inhibition, actives largely listed as inhibitors; 580,000 compounds, 1.1% hits; AID 1671190; active means well fitted inhibition curve with a large enough effect; inconclusive means small, poorly fitted or top-dose-only effect, or another doubt; inactive means no such curve, though single readings can be large or run the other way; further: potency means the concentration at half of the fitted maximal effect; on the % scale 0 is the no-effect control and ±100 the full control effect
Target sequence (P18054 whole entry, looked up): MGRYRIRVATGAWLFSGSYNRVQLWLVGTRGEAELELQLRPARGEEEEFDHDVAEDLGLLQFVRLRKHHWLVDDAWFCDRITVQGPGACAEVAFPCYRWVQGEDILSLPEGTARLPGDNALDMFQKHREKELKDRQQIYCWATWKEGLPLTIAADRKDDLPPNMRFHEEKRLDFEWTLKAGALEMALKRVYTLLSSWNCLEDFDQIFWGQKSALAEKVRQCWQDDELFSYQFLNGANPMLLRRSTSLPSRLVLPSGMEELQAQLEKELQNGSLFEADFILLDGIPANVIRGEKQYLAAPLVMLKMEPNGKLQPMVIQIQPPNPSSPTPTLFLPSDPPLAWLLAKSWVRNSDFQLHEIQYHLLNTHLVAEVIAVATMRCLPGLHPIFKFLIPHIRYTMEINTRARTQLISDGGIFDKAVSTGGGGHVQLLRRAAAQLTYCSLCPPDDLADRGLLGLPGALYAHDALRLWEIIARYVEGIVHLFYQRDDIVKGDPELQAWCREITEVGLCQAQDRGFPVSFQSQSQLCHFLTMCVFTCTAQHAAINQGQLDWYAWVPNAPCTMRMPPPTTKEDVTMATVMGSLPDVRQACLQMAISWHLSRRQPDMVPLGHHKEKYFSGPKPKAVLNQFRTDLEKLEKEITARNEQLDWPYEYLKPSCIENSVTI
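Hydroperoxide product was detected by ferrous iron/xylenol orange as the 573 to 405 nm absorbance ratio. Arachidonic acid at 40 uM (final) was turned over for 30 min at room temperature by 150 nM human 12hLO, pH 7.0 Hepes buffer, after 15 min compound preincubation.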
Chronic BCR inh: inhibitors of chronic active B-cell receptor signaling. 340,000 compounds, 0.05% hits. ABC-DLBCL IkBa-CBG/CBR reporter, luminescence ratio, 4 h. Potency, µM (doses to about 46.1 µM), without a hit: at the top dose activity change, negative = inhibition, hits mostly inhibitors; active means well fitted inhibition curve with a large enough effect in the signal ratio, with a control signal flat, not every such curve was filed as active; inconclusive means small, poorly fitted or top-dose-only effect, or effect the other way, or a change in a side signal; the % refers to the signal ratio;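 further: potency means the concentration at half of the fitted maximal effect; plate controls were basal doxycycline-induced cells for no effect and cells given 10 µM MG132 for full effect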
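TMD8 ABC-DLBCL cells carrying doxycycline-inducible green luciferase fused to IkappaBalpha plus unfused red luciferase were exposed to compounds (up to 46 uM) for 4 hrs at 37C. Activity came from the overlap-corrected green/red luminescence ratio.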
hERG WT inh: blocks the wildtype human KCNH2 potassium channel. U2OS, BacMam KCNH2, thallium flux FluxOr; active compounds read low. 340,000 compounds, 0.37% hits. activity change, % at 1.84 µM. Q12809. AID 720551;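 active means maximum activity change below -70%; inconclusive means maximum activity change between -70% and -50%; inactive means maximum activity change above -50%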; further: on the % scale 0 is the no-effect control and ±100 the full control effect
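U2OS cells were transduced with wild-type KCNH2 virus (2.03 x 10^8 / mL) for 4 h at room temperature, then cultured overnight at 37 C. Thallium flux was read with FluxOr dye. Rate constants were normalized to DMSO controls.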
KCNH2 3.1 inh: KCNH2 3.1 (human) potassium channel inhibition | AID 720553 | U2OS KCNH2 3.1, thallium flux FluxOr; active compounds read low | 340,000 compounds, 0.95% hits | activity change, % (tested at about 1.8 µM);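 active means maximum activity change below -70%; inconclusive means maximum activity change from -70% to -50%; inactive means maximum activity change above -50%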;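 further: thallium influx rate constant from kinetic fluorescence after stimulation buffer; on the % scale 0 is the no-effect control and ±100 the full control effect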
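Virally transduced U2OS (3.1 isoform, 4 h infection in dark at RT) → overnight 37 C → FluxOr + Red40 in HBSS/HEPES, 45 min → stimulation buffer, 2 min kinetic read → rate constant vs DMSO controls.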
ClpP mod: qHTS Assay for Activators of ClpP. ATP-dependent Clp protease proteolytic subunit (Bacillus subtilis (strain 168)), P80244. purified B. subtilis ClpP, FRET peptide cleavage, 20 min. Potency, µM (series often up to 57.5 µM), inactives show top-dose activity change, negative = active. 340,000 compounds, 1.9% hits; active means well fitted falling curve with a large enough effect; inconclusive means small, poorly fitted or top-dose-only effect; inactive means no such curve, though single readings can be large or run the other way; further: potency means the concentration at half of the fitted maximal effect; the source files actives as falling curves though it sought activators and does not explain the sign; nearly all actives have a fitted effect of over 65% in size
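ClpP 10 microg/mL final, pH 8 Tris/KCl buffer with BSA, glycerol, Tween-20; compound pinned in; FRET-FV substrate; RT 20 min; Ex320/Em430; ΔFRET vs ADEP 5.8 microM, DMSO, no enzyme.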
* marks the source's active call; other numbers are inactive results; u = inconclusive; x = not tested or not shown; [ ] = another dose, or the depositor's remark.

SMILES	LDHA inh	ALOX12 inh	Chronic BCR inh	hERG WT inh	KCNH2 3.1 inh	ClpP mod
COc1ccc(-c2cc(C3CCN(Cc4cccc(C(F)(F)F)c4)CC3)[nH]n2)cc1	8.3	u	-12.7%	46.5	x	x
NNC(=O)c1cccn(Cc2ccc(Cl)cc2Cl)c1=O	-2.2	x	-10.1%	-87.7*	-6.3	u
CCCCNC(=O)CSCc1nc(-c2ccc(OC)c(OC)c2)oc1C	6.3	-9.6%	x	x	x	x
CC1(C)CC(=O)c2c(nc3ccccc3c2N)C1	0.0	4.8%	8.5%	6.7	10.3	31.6µM*
CCCCCN1CCN(c2nc3c(c(=O)[nH]c(=O)n3C)n2Cc2ccc(Cl)c(Cl)c2)CC1	-7.7	-24.3%	x	x	x	x
OCC1(CCc2ccccc2)CCN(Cc2ccccc2Cl)CC1	-0.1	1.4%	-4.1%	29.9	-79.8*	x
CCNC(=O)CSc1nc(C)nc2sc3c(c12)CCC3	4.6	2.5%	x	x	x	x
Cc1cc(NCCC(C)C)n2nc(C)c(-c3ccccc3)c2n1	4.3	-21.7%	u	-1.2	0.8	28.2µM*
CCCCN(CCCC)Cc1cc(=O)oc2ccc3ccccc3c12	5.1	35.5µM*	x	x	x	u
Cc1ccc(S(=O)(=O)/N=C2/C=C(C3C(=O)CC(C)(C)CC3=O)C(=O)c3ccccc32)cc1	34.3	44.7µM*	u	2.8	-14.0	-1.9%
O=C(COC(=O)CNC(=O)c1ccccc1F)Nc1ncc(Cl)cc1Cl	1.9	39.8µM*	9.3%	-11.2	-4.8	0.9%
Cc1csc2nc(COc3ccc(F)cc3F)cc(=O)n12	0.3	-17.8%	x	x	x	x
Cc1ccc(N=C/C(C(=O)C(F)(F)F)=C(\O)c2cccs2)cc1C	6.2	u	x	x	x	x
Cc1nonc1CN1CCN(C(C(=O)O)c2c[nH]c3cc(Cl)ccc23)CC1 (centres undefined)	-2.8	u	x	x	x	x
CCNc1c(NC(=O)Nc2ccc(F)cc2)c(=O)oc2ccccc12	-6.1	u	x	x	x	x
O=c1cc(-c2ccncc2)oc2c(-c3ccccc3F)nccc12	x	-2.3%[176 µM]	x	x	x	x
O=c1c2c(n(Cc3ccccc3)n1-c1ccccc1)CN(Cc1cccnc1)CC2	x	-16.6%[176 µM]	x	x	x	x
Brc1ccc2ncnc(Nc3ccc(N4CCOCC4)cc3)c2c1	4.6	-15.7%	u	1.5	-104.5*	-1.7%
CS(=O)(=O)N1CCCCC1CCN1CCCCC1 (centres undefined)	-7.0	13.9%	x	-7.4	-8.2	28.2µM*
CCOc1ccccc1NC(=O)C(NCCN(C)C)c1ccccc1 (centres undefined)	-41.1*	4.2%	8.6%	46.6	-2.2	x
COc1ccccc1-n1c(SCc2nnnn2-c2ccccc2)nnc1N1CCCCC1	20.6	3.2%	x	x	x	x
COC(=O)CSc1ccc(C#N)c(SCC(=O)OC)c1	-10.0	222.8%	u	2.7	1.7	14.1µM*
COc1ccc(/C=C2/CCCC(CN(C)C)C2=O)cc1 (centres undefined)	-0.1	u	x	-5.3	x	-1.1%
O=C(N1CCN(Cc2ccccc2)CC1)C(Cl)(Cl)Cl	-2.6	-24.6%	6.9%	-0.9	-10.0	12.6µM*
Clc1cccc(N/N=C(\Cc2nc3ccccc3[nH]2)c2ccccc2)c1	-4.4	12.6µM*	u	-2.0	-15.7	-4.0%
O=C1C=CC(=O)N1Cc1ccncc1	0.0	u	x	-6.9	2.1	-4.9%
COc1nn(-c2nc(-c3ccccc3)cc(C(F)(F)F)n2)cc1[N+](=O)[O-]	-4.3	-9.8%	-9.4%	1.6	4.1	22.4µM*
Cc1cc(-c2nnn(CC(=O)NC(C)C)n2)ccc1F	-2.9	-8.7%	x	x	x	x
